# Structures can show the parent of a compound that is named as a salt.
# System: PBMC-derived induced microglia-like cells (piMGLC)
# Assay: synaptosome phagocytic index relative to DMSO control (fraction of DMSO); higher = more phagocytosis
# Conditions: concentration: 10 uM (2 uM for compounds listed in Table S2); pretreatment time: 24 h; assay time: 3 h
row,SMILES,synaptosome phagocytic index
1,CC(C)CCn1c(CN2CCN(C(=O)C3CC3)CC2)nc2c1c(=O)n(C)c(=O)n2C,0.707
2,OC(CN1CCN(c2cccc(Cl)c2)CC1)C(c1ccccc1)c1ccccc1 (stereo not given),1.01
3,Nc1nnc(-c2cccc(Cl)c2Cl)c(N)n1 [Lamotrigine],1.3
4,N[C@H](C(=O)O)[C@H](O)c1ccc(O)c(O)c1 [Droxidopa],0.507
5,N=C(N)NC(=O)Cc1c(Cl)cccc1Cl [Guanfacine_(hydrochloride)],1.13
6,O=C(CCCN1CCC(O)(c2ccc(Cl)cc2)CC1)c1ccc(F)cc1 [Haloperidol],1.05
7,COc1cc2ncnc(Nc3ccc(F)c(Cl)c3)c2cc1NC(=O)/C=C/CN1CCCCC1 [Dacomitinib],1.26
8,Cc1c(N)c(=O)n(-c2ccccc2)n1C [Ampyrone],0.708
9,Clc1ccc2c(c1)C(N1CCNCC1)=Nc1ccccc1O2 [Amoxapine],0.463
10,Clc1cccc(CN=C2Nc3ccccc3NC23CCNCC3)c1 [Liproxstatin-1],1.31
11,NC(=O)[C@H](Cc1c[nH]c2ccccc12)NC(=O)CNC(=O)[C@H](CCCN=C(N)N)NC(=O)[C@@H]1C[C@@H](O)CN1C(=O)[C@@H](N)Cc1ccc(F)cc1 [Nemifitide_(diTFA)],0.903
12,CN(C)c1ncc(/C=C/c2nc3ccc(OCCF)cc3o2)s1,0.356
13,Cn1ncc(-c2nn(C)c3ncnc(N4CCC4)c23)c1-c1ccc(C(F)(F)F)cc1,0.505
14,C[C@@H]1O[C@@H]1P(=O)(O)O [Fosfomycin_(calcium)],0.946
15,O=C1CCC(N2C(=O)c3ccccc3C2=O)C(=O)N1 (stereo not given) [Thalidomide],0.811

# — the supplement of paper PMC12339681
